Hit rate of the full screen: of about 360,000 compounds, about 9,100 (2.5%) were called active. Roughly 4% stayed inconclusive and do not appear here. The sample holds actives, similar compounds and a random draw of the others, so the mix is not that of the screen. No stated cut-off is given here; in the data, active means max response below about -50%; inconclusive means no clear call, values can overlap the other calls; inactive means above that.
The molecules below were run against D(3) dopamine receptor (Homo sapiens) (UniProt P35462) (assay: qHTS of D3 Dopamine Receptor Antagonist: qHTS). Details: D3R cells, DiscoveRx beta-arrestin luminescence, antagonist mode; hits give low values.
Method in brief: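 Cells plated overnight at 1500 cells/well, then exposed to library compounds with dopamine controls for 90 minutes at 37 degrees C. DiscoveRx reagent added for 30–60 minutes at room temperature; luminescence read, quantitative HTS format.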
On the % scale 0 is the no-effect control and ±100 the full control effect.

D(3) dopamine receptor (Homo sapiens), sequence (P35462 whole entry, looked up): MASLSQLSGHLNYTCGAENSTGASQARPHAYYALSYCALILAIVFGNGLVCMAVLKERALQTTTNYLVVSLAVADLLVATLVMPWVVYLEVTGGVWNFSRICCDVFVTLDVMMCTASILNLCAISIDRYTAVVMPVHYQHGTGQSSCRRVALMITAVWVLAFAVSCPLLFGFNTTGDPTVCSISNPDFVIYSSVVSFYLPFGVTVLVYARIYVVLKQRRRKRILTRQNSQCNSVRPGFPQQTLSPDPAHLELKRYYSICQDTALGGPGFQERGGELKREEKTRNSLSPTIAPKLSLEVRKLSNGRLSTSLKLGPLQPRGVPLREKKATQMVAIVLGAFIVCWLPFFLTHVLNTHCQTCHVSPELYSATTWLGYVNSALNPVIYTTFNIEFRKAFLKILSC

| Compound | max response, negative = inhibition |
| --- | --- |
| Cc1ccc(CN(C)C[C@@H]2OCc3cnnn3CCCC(=O)N([C@@H](C)CO)C[C@H]2C)cc1 | -25.2% (inactive) |
| CC1CCC(NC(=O)CNC(=O)c2ccc3ccccc3c2)CC1 (configuration not stated) | -70% (active) |
| COc1ccc(S(=O)(=O)NC(=O)C2(C)CCN2C(=O)c2ccccc2CCc2ccccc2)cc1 (configuration not stated) | -6.13% (inactive) |
| Cn1c(C(=O)N2CCC(C(N)=O)CC2)cc2c(=O)n(C)c3ccccc3c21 | 0% (inactive) |
| C[C@H]1COc2cc(N3CCSCC3)ccc2S(=O)(=O)N1 | -22.5% (inactive) |
| CCc1nc2c(OCCOc3ccccc3)cccn2c1N(C=O)Cc1ccc(OC)cc1 | 12.7% (inactive) |
| COCc1cccc(-c2csc(C(O)c3ccc(F)cc3)n2)c1 (configuration not stated) | 0% (inactive) |
| O=C(Nc1cccc(Cc2ccccc2)c1)Nc1ccc2nc([C@@H]3O[C@H](CO)[C@@H](O)[C@H](O)[C@H]3O)[nH]c2c1 | 32.8% (inactive) |
| CCCC(=O)C1CCN(Cc2ccccc2)CC1 | -29.3% (inactive) |
| O=C(O)c1ccccc1/C=N/Nc1ccc(S(=O)(=O)Nc2ccc(Cl)cc2)cc1[N+](=O)[O-] | 6.67% (inactive) |
| COc1cc(C(O)c2nc(-c3cnn(C)c3)cs2)ccc1F (configuration not stated) | -2.22% (inactive) |
| COc1ccc(-c2cc(NC(C)=O)c3ncc(-c4cc(OC)c(OC)c(OC)c4)n3c2)cn1 | 30.1% (inactive) |
| Cc1ccc(NC(=S)N(CCN2CCCCC2)Cc2ccco2)cc1C | -70.4% (active) |
| Cc1ccc(NS(=O)(=O)c2ccc(N/N=C/c3ccccc3OCC(=O)O)c([N+](=O)[O-])c2)c(C)c1 | -17% (inactive) |
| Cc1cc(C)c(C#N)c(SCC(=O)Nc2ccccc2)n1 | -13.9% (inactive) |
| COc1ccc(C(C)(O)c2nc(-c3ccc(C)c(C)c3)cs2)cc1 (configuration not stated) | -20.6% (inactive) |
| O=C(COc1ccc(Cl)cc1[N+](=O)[O-])N1CCCCC1 | -5.15% (inactive) |
| COc1ccccc1CNC(=O)CCn1c(=O)sc2ccccc21 | -166% (active) |
| Cc1cc(Br)cn2c(Cc3ccccc3C(F)(F)F)c(C3CCCCC3)nc12 | -18.2% (inactive) |
| CCCCCCCCN1C(=O)[C@H](CC(=O)NCC23CC4CC(CC(C4)C2)C3)C[C@@]2(C(=O)OC)CCCCC=C12 | 9.16% (inactive) |
| COc1ccc(NC(=O)CCN2CCCC2)c(OC)c1 | -50.5% (active) |

| Compound | max response, negative = inhibition |
| --- | --- |
| O=C(NC(=S)N1CCN(Cc2ccccc2)CC1)c1ccccc1 | -1.99% (inactive) |
| CCCCNC(=O)OC1CC2CC1[C@H]1CCCCN1C2=O (some centres not stated) | 2.26% (inactive) |
| CC(C)Oc1cc(F)ccc1-c1cc(C(=O)Nc2ccc(F)cc2)[nH]n1 | -13.9% (inactive) |
| Cn1c(CCCOc2ccc(Cl)cc2Cl)n[nH]c1=S | 10.4% (inactive) |
| CCc1cc(C(=O)N(CC)CC(=O)Nc2c(F)cccc2F)sc1C | 0% (inactive) |
| COc1ccc(C(=O)N2CCCCC2c2cc(C(=O)Nc3ccccc3)no2)cc1 (configuration not stated) | -19.9% (inactive) |
| O=C(CCl)Nc1ccc(Sc2ccc(NC(=O)CCl)cc2)cc1 | -60.1% (active) |
| COc1ccc(C(=O)NCCNc2ccc([N+](=O)[O-])cn2)cc1 | -27.5% (inactive) |
| O=C(N/N=C/c1cc(Cl)cc([N+](=O)[O-])c1O)C(O)(c1ccccc1)c1ccccc1 | -89.3% (active) |
| CC(C)c1cccc(C(C)C)c1Nc1cn[nH]c1 | 157% (inactive) |
| COc1ccc(-n2nnc3c(=O)n(CC(=O)N4CCC(Cc5ccccc5)CC4)cnc32)cc1 | -29.9% (inactive) |
| N#Cc1ccc(OCC(=O)Nc2nc(-c3ccccn3)cs2)cc1 | -9.86% (inactive) |
| C[C@H](NS(=O)(=O)c1ccc(Cl)cc1)C(=O)OCC(=O)N1CCOCC1 | -16.5% (inactive) |
| CCN(CC)CCN(C(=O)c1cccc([N+](=O)[O-])c1)c1nc2ccc(OC)cc2s1 | 8.97% (inactive) |
| CCOc1ccc(/C=C2\SC(=S)N(NC(=O)c3ccncc3)C2=O)cc1OC | -13.1% (inactive) |
| CCc1ccc(N(CC)c2ncnc3nc[nH]c23)cc1 | -11.5% (inactive) |
| COc1cc(OC)c2ccc(=O)oc2c1C(CCN1CCN(c2ccccc2)CC1)c1ccc2c(c1)OCO2 (configuration not stated) | -81.3% (active) |
| Cc1ccc(-c2nc3c(Cl)cc(C(F)(F)F)cn3c2Cc2cccc(Cl)c2)cc1 | 50.6% (inactive) |
| O=C1[C@H]2[C@@H](c3ccc(F)cc3)N3C(=O)N(c4ccc(C(F)(F)F)cc4)C(=O)[C@@]3(Cc3ccccc3)[C@H]2C(=O)N1C1CCCCC1 | -13.4% (inactive) |
| O=C(NCc1ccc2c(c1)OCO2)c1cc2c(s1)CS(=O)(=O)C2 | -163% (active) |
| Cc1ccc(C)c(C(O)c2ncc(-c3cccc4ccccc34)[nH]2)c1 (configuration not stated) | -3.53% (inactive) |

From PubChem BioAssay AID652054 (National Center for Advancing Translational Sciences (NCATS), 2013)
